# Test results published in PubChem BioAssay (Tox21).
# Records with an inconclusive call do not appear. Unmarked numbers belong to inactive results. Calls of active or inactive are those of the source. The call rests on the fitted dose curve.
# Target: Beta-2 adrenergic receptor (Homo sapiens) (UniProt P07550)
# Assay: Adrenergic beta2 receptor (ADRB2) small molecule antagonists, cell-based qHTS assay (AID 1963592); further: nearly all actives have a fitted effect of over 50% in size; further: potency means the concentration at half of the fitted maximal effect
# Details: CHO-ADRB2 cells, isoproterenol-stimulated cAMP HTRF ratio, 0.5 h; series mostly up to 92.4 µM; activity change, negative = inhibition: at the top concentration
# Method in brief: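 Assay format: CHO-ADRB2 cells, 18-20hr seeding at 37C/5% CO2, then compound plus 1nM isoproterenol agonist mix for 0.5hr RT. Homogeneous time-resolved fluorescence cAMP detection after 1hr, expressed as 665/615 nm ratio.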
# On the % scale 0 is the no-effect control and ±100 the full control effect.
# Sequence of Beta-2 adrenergic receptor (Homo sapiens) (P07550 whole entry, looked up): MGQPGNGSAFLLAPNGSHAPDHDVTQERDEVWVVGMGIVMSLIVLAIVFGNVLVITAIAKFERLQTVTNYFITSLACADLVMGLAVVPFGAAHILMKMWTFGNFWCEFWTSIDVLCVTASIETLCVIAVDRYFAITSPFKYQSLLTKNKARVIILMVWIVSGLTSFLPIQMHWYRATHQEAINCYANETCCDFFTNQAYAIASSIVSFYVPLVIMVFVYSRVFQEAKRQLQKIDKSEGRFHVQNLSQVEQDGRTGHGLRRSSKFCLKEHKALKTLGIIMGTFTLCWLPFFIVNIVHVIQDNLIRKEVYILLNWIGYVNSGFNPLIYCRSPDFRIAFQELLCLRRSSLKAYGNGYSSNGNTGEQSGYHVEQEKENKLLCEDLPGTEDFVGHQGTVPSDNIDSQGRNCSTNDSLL
Compound,"activity change, negative = inhibition",Potency
CC(C)=CC(C)(C)C,0.879%,
CCCC/C=C/CCCCO,-7.15%,
C[C@H](CS)C(=O)N1CCC[C@H]1C(=O)O,-7.11% [at 42.5 µM],
C/C=C1\[C@H]2C=C(C)C[C@]1(N)c1ccc(=O)[nH]c1C2,0.323% [at 42.5 µM],
CCCCCC(C)OC(=O)COc1ccc(Cl)c2cccnc12 (stereo not drawn),0.199%,
Cc1ccccc1N=Nc1ccc(N=Nc2c(O)ccc3ccccc23)c(C)c1,5.65% [at 42.5 µM],
Brc1c(NC2=NCCN2)ccc2nccnc12,-8.75% [at 42.5 µM],
CC1CN(c2ccccc2)NC1=O (stereo not drawn),-8.83%,
O=C(NCC(O)CO)c1c(I)c(C(=O)NCC(O)CO)c(I)c(N(CCO)C(=O)CO)c1I (stereo not drawn),10.6% [at 42.5 µM],
O=[N+]([O-])c1ccc2ncccc2c1,-3.07%,
Oc1ccc(C2(c3ccc(O)c(C4CCCCC4)c3)CCCCC2)cc1C1CCCCC1,-14%,
Cc1cc(-c2ccc(N=Nc3cc(S(=O)(=O)O)c4ccccc4c3N)c(C)c2)ccc1N=Nc1cc(S(=O)(=O)O)c2ccccc2c1N,-1.88%,
CCN(CC)CC,4.91%,
CO,2.67%,
O=C(c1ccccc1)c1ccc(O)cc1O,,inactive
COC(=O)/C=C/C(C)=C\C=C\C(C)=C\C=C\C=C(C)\C=C\C=C(C)\C=C\C(=O)O,-4.41%,
C[C@H]1[C@H](NC(=O)/C(=N/OC(C)(C)C(=O)O)c2csc(N)n2)C(=O)N1S(=O)(=O)O (stereo in doubt),0.539% [at 42.5 µM],

Compound,"activity change, negative = inhibition",Potency
Oc1ccc2ccccc2c1,,inactive
CCOC(=O)c1ccc(C2CCC(NC[C@H](O)COc3ccc(O)c(NS(C)(=O)=O)c3)CC2)cc1 (stereo partly drawn),,7.96 µM (active)
CCOC(=O)[C@@H](C)Oc1ccc(Oc2nc3ccc(Cl)cc3o2)cc1,-15.7%,
O=C(O)Cc1cc(I)c(Oc2ccc(O)c(I)c2)c(I)c1,-8.83%,
Cc1c(Nc2ncccc2C(=O)O)cccc1C(F)(F)F,0.0884% [at 42.5 µM],
O=C(CS(=O)Cc1ccco1)NC/C=C\COc1cc(CN2CCCCC2)ccn1 (stereo not drawn),1.45% [at 42.5 µM],
O=P(c1ccccc1)(c1ccccc1)c1ccccc1,-0.514%,
O=S(c1cc(Cl)cc(Cl)c1O)c1cc(Cl)cc(Cl)c1O,-8.42% [at 42.5 µM],
CN(CCCN1c2ccccc2CCc2ccccc21)CC(=O)c1ccc(Cl)cc1,-24.1% [at 42.5 µM],
CC(C(=O)O)c1ccc2c(c1)[nH]c1ccc(Cl)cc12 (stereo not drawn),-6.46% [at 42.5 µM],
c1ccc2sc(SSc3nc4ccccc4s3)nc2c1,1.66% [at 19 µM],
C=C/C=C/C=C/CCCCC,4.38% [at 19 µM],
CCCCCCOC(=O)c1ccccc1,-0.503%,
O=C(O)CCCCCCCCCCCBr,12.2%,
CC(=O)OCC=C(C)C,2.59% [at 42.5 µM],
NC1=NCC2c3ccccc3Cc3ccccc3N12 (stereo not drawn),-11.3% [at 42.5 µM],

# Target: Beta-2 adrenergic receptor (Homo sapiens) (UniProt P07550)
# Assay: Adrenergic beta2 receptor (ADRB2) small molecule agonists, cell-based qHTS assay (AID 1963593);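 further: CHO cells stably overexpressing human ADRB2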
# Details: CHO-ADRB2 cells, cAMP HTRF, 30 min; series mostly up to 92.4 µM; activation: at the top concentration
# Method in brief: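 CHO cells stably over-expressing ADRB2 were plated overnight at 37C, then dosed with compounds plus a stimulation mix containing 100uM IBMX and 25uM Ro-20-1724 for 0.5hr at room temperature. cAMP was measured by HTRF competition, 1hr.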
row,Compound,activation
1,CCCC/C=C/CCCCO,-32.9%
2,C[C@H](CS)C(=O)N1CCC[C@H]1C(=O)O,31.7% [at 42.5 µM]
3,C/C=C1\[C@H]2C=C(C)C[C@]1(N)c1ccc(=O)[nH]c1C2,-22.5% [at 42.5 µM]
4,CCCCCC(C)OC(=O)COc1ccc(Cl)c2cccnc12 (stereo not drawn),-0.299%
5,Cc1ccccc1N=Nc1ccc(N=Nc2c(O)ccc3ccccc23)c(C)c1,2.35% [at 42.5 µM]
6,Brc1c(NC2=NCCN2)ccc2nccnc12,18.1% [at 42.5 µM]
7,CC1CN(c2ccccc2)NC1=O (stereo not drawn),-4.36%
8,O=C(NCC(O)CO)c1c(I)c(C(=O)NCC(O)CO)c(I)c(N(CCO)C(=O)CO)c1I (stereo not drawn),-1.76% [at 42.5 µM]
9,Cc1cc(-c2ccc(N=Nc3cc(S(=O)(=O)O)c4ccccc4c3N)c(C)c2)ccc1N=Nc1cc(S(=O)(=O)O)c2ccccc2c1N,6.35%
10,CO,2.6%
11,O=C(c1ccccc1)c1ccc(O)cc1O,3.12%
12,CCOC(=O)[C@@H](C)Oc1ccc(Oc2nc3ccc(Cl)cc3o2)cc1,15.6%
13,COC(C(=O)O)c1ccccc1 (stereo not drawn),-22.9%
14,CS(=O)(=O)Nc1ccc([N+](=O)[O-])cc1Oc1ccccc1,-32.5%
15,Cc1c(Nc2ncccc2C(=O)O)cccc1C(F)(F)F,-9.46% [at 42.5 µM]
16,O=C(CS(=O)Cc1ccco1)NC/C=C\COc1cc(CN2CCCCC2)ccn1 (stereo not drawn),16.8% [at 42.5 µM]
17,CC(C(=O)O)c1ccc2c(c1)[nH]c1ccc(Cl)cc12 (stereo not drawn),-11.8% [at 42.5 µM]
18,c1ccc2sc(SSc3nc4ccccc4s3)nc2c1,0.998% [at 19 µM]
19,CC(=O)OCC=C(C)C,8.76% [at 42.5 µM]

# Target: D(2) dopamine receptor (Homo sapiens) (UniProt P14416)
# Assay: Dopamine D2 receptor (DRD2) small molecule agonists, cell-based qHTS assay (AID 1963594); further: nearly all actives have a fitted effect of over 35% in size; further: potency means the concentration at half of the fitted maximal effect
# Details: HEK293-DRD2 cAMP HTRF, agonist mode, 30 min; series mostly up to 92.4 µM; activation: at the top concentration
# Method in brief: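 HEK293 cells stably expressing human DRD2, pre-treated with PDE inhibitor Ro20-1724 (0.1 mM final) and compound 10 min at room temperature, then stimulated with NKH477 (200nM […]) for 30 min. cAMP read by HTRF (665/620 nm).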
# Sequence of D(2) dopamine receptor (Homo sapiens) (P14416 whole entry, looked up): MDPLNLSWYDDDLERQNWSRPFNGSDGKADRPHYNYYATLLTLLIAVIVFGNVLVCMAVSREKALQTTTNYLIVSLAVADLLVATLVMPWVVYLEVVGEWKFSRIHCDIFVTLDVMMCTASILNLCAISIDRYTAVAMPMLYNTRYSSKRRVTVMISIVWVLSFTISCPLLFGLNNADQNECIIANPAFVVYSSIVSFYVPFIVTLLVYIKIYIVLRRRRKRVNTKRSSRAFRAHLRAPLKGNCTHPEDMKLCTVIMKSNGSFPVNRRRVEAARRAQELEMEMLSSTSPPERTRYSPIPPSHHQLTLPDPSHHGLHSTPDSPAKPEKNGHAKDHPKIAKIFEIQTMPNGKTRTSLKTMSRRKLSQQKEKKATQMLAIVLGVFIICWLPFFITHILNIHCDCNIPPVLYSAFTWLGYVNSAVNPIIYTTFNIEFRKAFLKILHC
Compound,activation,Potency
CC(C)=CC(C)(C)C,-0.648%,
CCCC/C=C/CCCCO,-13.2%,
C[C@H](CS)C(=O)N1CCC[C@H]1C(=O)O,7.57% [at 42.5 µM],
C/C=C1\[C@H]2C=C(C)C[C@]1(N)c1ccc(=O)[nH]c1C2,13.2% [at 42.5 µM],
C[C@@H]1C[C@H]2O[C@@]3(O[C@@H]2C(C)(C)O)[C@H](O)[C@@]2(C)[C@@H]4CC[C@H]5C(C)(C)[C@@H](O[C@@H]6OC[C@@H](O)[C@H](O)[C@H]6O)CC[C@@]56C[C@@]46CC[C@]2(C)[C@@H]13,0.0357% [at 42.5 µM],
CCCCCC(C)OC(=O)COc1ccc(Cl)c2cccnc12 (stereo not drawn),3.28%,
Cc1ccccc1N=Nc1ccc(N=Nc2c(O)ccc3ccccc23)c(C)c1,-0.456% [at 42.5 µM],
Brc1c(NC2=NCCN2)ccc2nccnc12,-3.35% [at 42.5 µM],
CC1CN(c2ccccc2)NC1=O (stereo not drawn),1.4%,
O=C(NCC(O)CO)c1c(I)c(C(=O)NCC(O)CO)c(I)c(N(CCO)C(=O)CO)c1I (stereo not drawn),-3.75% [at 42.5 µM],
O=[N+]([O-])c1ccc2ncccc2c1,-4.65%,
Oc1ccc(C2(c3ccc(O)c(C4CCCCC4)c3)CCCCC2)cc1C1CCCCC1,-1.06%,
Cc1cc(-c2ccc(N=Nc3cc(S(=O)(=O)O)c4ccccc4c3N)c(C)c2)ccc1N=Nc1cc(S(=O)(=O)O)c2ccccc2c1N,-3.16%,
CCN(CC)CC,-1.34%,
CO,-0.917%,
O=C(c1ccccc1)c1ccc(O)cc1O,,inactive
COC(=O)/C=C/C(C)=C\C=C\C(C)=C\C=C\C=C(C)\C=C\C=C(C)\C=C\C(=O)O,1.01%,
C[C@H]1[C@H](NC(=O)/C(=N/OC(C)(C)C(=O)O)c2csc(N)n2)C(=O)N1S(=O)(=O)O (stereo in doubt),-8.86% [at 42.5 µM],

Compound,activation,Potency
Oc1ccc2ccccc2c1,,inactive
CCOC(=O)c1ccc(C2CCC(NC[C@H](O)COc3ccc(O)c(NS(C)(=O)=O)c3)CC2)cc1 (stereo partly drawn),,0.0796 µM (active)
CCOC(=O)[C@@H](C)Oc1ccc(Oc2nc3ccc(Cl)cc3o2)cc1,1.16%,
COC(C(=O)O)c1ccccc1 (stereo not drawn),0.35%,
CS(=O)(=O)Nc1ccc([N+](=O)[O-])cc1Oc1ccccc1,,inactive
CN(C)CC/C=C1\c2ccccc2COc2ccccc21,20.9% [at 42.5 µM],
O=C(O)Cc1cc(I)c(Oc2ccc(O)c(I)c2)c(I)c1,0.469%,
O=C(CS(=O)Cc1ccco1)NC/C=C\COc1cc(CN2CCCCC2)ccn1 (stereo not drawn),-10.6% [at 42.5 µM],
O=P(c1ccccc1)(c1ccccc1)c1ccccc1,-0.45%,
Oc1ccc(N=Nc2ccccc2)cc1,1.56%,
O=S(c1cc(Cl)cc(Cl)c1O)c1cc(Cl)cc(Cl)c1O,5.26% [at 42.5 µM],
CN(CCCN1c2ccccc2CCc2ccccc21)CC(=O)c1ccc(Cl)cc1,0.498% [at 42.5 µM],
CC(C(=O)O)c1ccc2c(c1)[nH]c1ccc(Cl)cc12 (stereo not drawn),-0.202% [at 42.5 µM],
c1ccc2sc(SSc3nc4ccccc4s3)nc2c1,10.5% [at 19 µM],
C=C/C=C/C=C/CCCCC,-0.0392% [at 19 µM],
CCCCCCOC(=O)c1ccccc1,-1.11%,
CC(=O)OCC=C(C)C,0.383% [at 42.5 µM],
NC1=NCC2c3ccccc3Cc3ccccc3N12 (stereo not drawn),,4.92 µM (active)
